According to PubChem BioAssay (EPA / NIEHS):
The source made the active and inactive calls. The calls were made as follows: active = hit-call score of the fitted dose curve at least 0.9, where 1 is the maximum; inactive = score below 0.9.

Test: ATG_NRF2_ARE_CIS: Attagene CIS-FACTORIAL HepG2 Assay for human Nuclear Factor Erythroid 2 Related Factor 2 (NFR2) response to Antioxidant Response Elements (ARE) (AID 2282992);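 as to AC50: reporter mRNA level measured by RT-PCR and capillary electrophoresis fluorescence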
Conditions: HepG2 Attagene ARE/NRF2 reporter, transcription factor activity; actives raise or lower the signal
Procedure, shortened: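 Transient MRTU transfection of HepG2; 24 h compound exposure; TriZol RNA, RT with oligo(dT), PCR, 6-FAM primer extension, HpaI cut, CE. Bidirectional fit vs DMSO.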

| Structure (SMILES) | AC50 | outcome |
| --- | --- | --- |
| CN(C)[C@@H]1C(=O)C(C(N)=O)=C(O)[C@@]2(O)C(=O)C3=C(O)c4c(O)ccc(Cl)c4[C@@](C)(O)[C@H]3C[C@@H]12 | 20.3 µM (active) | – |
| Nc1ccc(-c2ccccc2)cc1 | 32 µM (active) | – |
| CCN(N=O)C(N)=O | – | inactive |
| O=CCCl | 23.6 µM (active) | – |
| CCCCCCCCCCBr | 68.6 µM (active) | – |
| C=C(C)[C@@H]1CC=C(C=O)CC1 | 80.5 µM (active) | – |
| BrCC(Br)c1ccccc1 (stereo not drawn) | – | inactive |
| Cc1cc(Cl)ccc1O | 37.1 µM (active) | – |
| BrCCCCBr | – | inactive |
| Brc1c(Br)c(Br)c(Oc2c(Br)c(Br)c(Br)c(Br)c2Br)c(Br)c1Br | – | inactive |
| CC(C)(c1ccc(O)c(-c2ccccc2)c1)c1ccc(O)c(-c2ccccc2)c1 | 4.64 µM (active) | – |
| CN(N=O)C(N)=O | – | inactive |
| CCNc1nc(NCC)nc(SC)n1 | – | inactive |
| Brc1ccc(Oc2c(Br)cc(Br)cc2Br)c(Br)c1 | – | inactive |
| Clc1cnc(Oc2ccc(Oc3ncc(Cl)cc3Cl)cc2)c(Cl)c1 | – | inactive |
| CCCCCCCCBr | – | inactive |
| Cc1cc(Cl)ccc1OCCCC(=O)O | – | inactive |
| CCCCC(CC)C(=O)Cl (stereo not drawn) | – | inactive |
| CCCCCCCCCCCCBr | 55.7 µM (active) | – |
| Nc1nc(=S)[nH][nH]1 | – | inactive |

| Structure (SMILES) | AC50 | outcome |
| --- | --- | --- |
| N#Cc1ccccc1N | – | inactive |
| O=[N+]([O-])c1cc([As](=O)(O)O)ccc1O | – | inactive |
| N#Cc1ccccc1Cl | – | inactive |
| CCOP(=S)(OCC)O/N=C(\C#N)c1ccccc1 | 27.7 µM (active) | – |
| c1csc(-c2ccc(-c3cccs3)s2)c1 | 1.22 µM (active) | – |
| OC(c1ccc(Cl)cc1)(c1ccc(Cl)cc1)c1cccnc1 | 11.1 µM (active) | – |
| CC(C)C(C)(N)C#N (stereo not drawn) | – | inactive |
| CC(C)CC(C)(c1ccc(O)cc1)c1ccc(O)cc1 | 11.1 µM (active) | – |
| OCC(c1ccc(Cl)cc1)c1ccc(Cl)cc1 | 43.6 µM (active) | – |
| FC(F)OCC(F)(F)C(F)(F)F | – | inactive |
| CC(=O)CN(CC(C)=O)N=O | – | inactive |
| CCC[CH2][Sn]([CH2]CCC)([CH2]CCC)[CH2]CCC | 5.43 µM (active) | – |
| Cc1cc(-c2cc(C)c(N)c(C)c2)cc(C)c1N | – | inactive |
| CC(=O)C(F)(F)C(F)(F)F | – | inactive |
| Cc1ccc(CCl)cc1 | – | inactive |
| CC(F)(F)CC(F)(F)F | – | inactive |
| COC(F)(C(F)(F)C(F)(F)F)C(F)(C(F)(F)F)C(F)(F)F (stereo not drawn) | – | inactive |
| c1ccc2c(c1)Oc1ccccc1O2 | 35.4 µM (active) | – |
| COC(=O)Nc1cccc(OC(=O)Nc2cccc(C)c2)c1 | – | inactive |

Test: ATG_Oct_MLP_CIS: Attagene CIS-FACTORIAL HepG2 Assay for human Octamer-Binding Transcription Factor (Oct) (AID 2282993)
Conditions: HepG2 Attagene cis-factorial Oct reporter, mRNA; actives raise or lower the signal
Procedure, shortened: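 Readout is reporter transcript level from RT-PCR with fluorescent primer extension and capillary electrophoresis, fitted in both directions against DMSO. Transfected HepG2 reporter units report endogenous factor activity after 24 h dosing.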

| Structure (SMILES) | outcome | AC50 |
| --- | --- | --- |
| CN(C)[C@@H]1C(=O)C(C(N)=O)=C(O)[C@@]2(O)C(=O)C3=C(O)c4c(O)ccc(Cl)c4[C@@](C)(O)[C@H]3C[C@@H]12 | inactive | – |
| Nc1ccc(-c2ccccc2)cc1 | inactive | – |
| CCN(N=O)C(N)=O | inactive | – |
| O=CCCl | – | 26 µM (active) |
| CCCCCCCCCCBr | inactive | – |
| C=C(C)[C@@H]1CC=C(C=O)CC1 | inactive | – |
| BrCC(Br)c1ccccc1 (stereo not drawn) | inactive | – |
| Cc1cc(Cl)ccc1O | inactive | – |
| BrCCCCBr | inactive | – |
| Brc1c(Br)c(Br)c(Oc2c(Br)c(Br)c(Br)c(Br)c2Br)c(Br)c1Br | inactive | – |
| CC(C)(c1ccc(O)c(-c2ccccc2)c1)c1ccc(O)c(-c2ccccc2)c1 | inactive | – |
| CN(N=O)C(N)=O | inactive | – |
| CCNc1nc(NCC)nc(SC)n1 | inactive | – |
| Brc1ccc(Oc2c(Br)cc(Br)cc2Br)c(Br)c1 | inactive | – |
| Clc1cnc(Oc2ccc(Oc3ncc(Cl)cc3Cl)cc2)c(Cl)c1 | inactive | – |
| CCCCCCCCBr | inactive | – |
| Cc1cc(Cl)ccc1OCCCC(=O)O | inactive | – |
| CCCCC(CC)C(=O)Cl (stereo not drawn) | inactive | – |
| CCCCCCCCCCCCBr | inactive | – |
| Nc1nc(=S)[nH][nH]1 | inactive | – |

| Structure (SMILES) | outcome | AC50 |
| --- | --- | --- |
| N#Cc1ccccc1N | inactive | – |
| O=[N+]([O-])c1cc([As](=O)(O)O)ccc1O | inactive | – |
| N#Cc1ccccc1Cl | inactive | – |
| CCOP(=S)(OCC)O/N=C(\C#N)c1ccccc1 | inactive | – |
| c1csc(-c2ccc(-c3cccs3)s2)c1 | – | 1.62 µM (active) |
| OC(c1ccc(Cl)cc1)(c1ccc(Cl)cc1)c1cccnc1 | inactive | – |
| CC(C)C(C)(N)C#N (stereo not drawn) | inactive | – |
| CC(C)CC(C)(c1ccc(O)cc1)c1ccc(O)cc1 | – | 17 µM (active) |
| OCC(c1ccc(Cl)cc1)c1ccc(Cl)cc1 | – | 57.9 µM (active) |
| FC(F)OCC(F)(F)C(F)(F)F | inactive | – |
| CC(=O)CN(CC(C)=O)N=O | inactive | – |
| CCC[CH2][Sn]([CH2]CCC)([CH2]CCC)[CH2]CCC | – | 11.1 µM (active) |
| Cc1cc(-c2cc(C)c(N)c(C)c2)cc(C)c1N | inactive | – |
| CC(=O)C(F)(F)C(F)(F)F | inactive | – |
| Cc1ccc(CCl)cc1 | inactive | – |
| CC(F)(F)CC(F)(F)F | inactive | – |
| COC(F)(C(F)(F)C(F)(F)F)C(F)(C(F)(F)F)C(F)(F)F (stereo not drawn) | inactive | – |
| c1ccc2c(c1)Oc1ccccc1O2 | inactive | – |
| COC(=O)Nc1cccc(OC(=O)Nc2cccc(C)c2)c1 | inactive | – |
